Two compounds from PubChem BioAssay AID1159580 (chemical genetic matrix, 2015) can be followed below.

This test in a line: chemical genetic growth profiling, strain panel (AID 1159580).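 Also: tested at 20 µM; growth read once vehicle control cultures reached saturation at 30 °C; 1 = growth at the plate median or of vehicle wells; lower values mean less growth of the strain.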 The following applies: S. cerevisiae deletion strains, growth OD.
Where [1] appears, read: locus YHR030C, strain SLT2, hits give low values.
Where [2] appears, read: locus YHR079C, strain IRE1, hits give low values.
[3] abbreviates: locus YJL095W, strain BCK1, hits give low values.
Where [4] appears, read: locus YJR066W, strain TOR1, hits give low values.
[5] abbreviates: locus YLR113W, strain HOG1, hits give low values.
Setting [6] is: locus YNL183C, strain NPR1, hits give low values.
Where [7] appears, read: locus YOR231W, strain MKK1, hits give low values.
Setting [8] is: locus YPL256C, strain CLN2, hits give low values.

Hit rate of the full screen: of about 5,500 compounds, about 2,000 (36%) were called active. Another 18% or so got no clear call; they are omitted. Some of the results follow. A number with no mark means an inactive call. Rule as the data show it: active = normalized growth mostly below about 0.91 (no sharp cut-off); inconclusive = no clear call, values can overlap the other calls; inactive = mostly above about 0.92.

Turning to `CCc1oc2ccccc2c1C(=O)c1cc(Br)c(O)c(Br)c1`, the normalized growth is, setting by setting: under setting [1], 0.0985 (active); under setting [2], 0.111 (active); under setting [3], 0.101 (active); under setting [4], 0.00147 (active); under setting [5], 0.124 (active); under setting [6], 0.06 (active). The normalized growth is 0.105 (active) under setting [7] and 0.13 (active) under setting [8].
As to `O=C(O)c1ccccc1-c1c2cc(I)c(=O)c(I)c-2oc2c(I)c(O)c(I)cc12`, the normalized growth by setting is: under setting [1], 0.991; under setting [2], 1; under setting [3], 0.992; under setting [4], 0.903; under setting [5], 0.942; under setting [6], 0.93. In addition, the normalized growth was 1.02 under setting [7] and 1.01 under setting [8].
